High-throughput results (PubChem)
In the library only some 4.6% were active in any assay of this set; here they are far more common.
PfHsp90 yeast 2 = growth inhibition of PfHsp90-expressing yeast, primary screen, antimalarial PfHsp90 inhibitor project, S. cerevisiae, BacTiter-Glo luminescence, single point, set 2; BacTiter-Glo ATP, 48 h; yeast lacking PDR1 and PDR3 efflux regulators; inhibition, % at 9.4 µM; 0.32% of 310,000 active; AID 504621, 2011;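 active means every replicate shows inhibition above about 80%, whatever the replicate mean, limit read from the data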;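 further: 0% = DMSO neutral controls and 100% = 20 µM radicicol positive controls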
TIM10 inh = growth inhibitors of isogenic TIM10 control yeast, primary screen, counter-screen for tim10-1 yeast inhibitor project, luminescence, uHTS | S. cerevisiae TIM10 strain growth, BacTiter-Glo luminescence, 24 h | inhibition, % at 10 µM | 1.4% of 330,000 active | AID 463195, 2010;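 active means inhibition of 40% or more at the single tested concentration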;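 further: wild-type TIM10 isogenic control strain grown at permissive 25 °C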
tim23-1 inh = growth inhibitors of tim23-1 mutant yeast, primary screen, luminescence, uHTS; S. cerevisiae tim23-1 growth, BacTiter-Glo luminescence, 24 h; inhibition, % at 20 µM; 1.3% of 330,000 active;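 active means growth inhibition of the mutant yeast at or above 50%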;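 further: temperature-sensitive mutant grown at 25 °C; plate controls were DMSO-treated mutant yeast for no effect and medium wells lacking yeast for full effect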
tim10-1 inh = growth inhibitors of tim10-1 mutant yeast, primary screen, luminescence, uHTS. S. cerevisiae tim10-1 ts strain growth, BacTiter-Glo, 24 h. inhibition, % at 20 µM. 2.2% of 330,000 active;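 active means inhibition of at least 40%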;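 further: mutant grown at 25 °C; 0% = DMSO wells with yeast and 100% = wells holding no yeast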
NALP3 yeast inh = NALP3 inflammasome inhibitors in reconstituted yeast, primary screen, luminescence, uHTS. Yeast reconstituted NLRP3/ASC/caspase-1, beta-gal luminescence, 24 h. inhibition, % at 10 µM. 0.39% of 330,000 active;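 active means inhibition of 50% or more; inactive means inhibition below 50%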;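 further: plate controls were induced DMSO wells for no effect and uninduced yeast grown without galactose for full effect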
SKKanGAS inh = S. pyogenes SKKanGAS growth inhibitors in kanamycin, primary screen, streptokinase expression inhibitor project, SKKanGAS strain, BacTiter-Glo luminescence; 6 h; inhibition, % at 7.5 µM; 1.3% of 300,000 active; AID 1662, 2009;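 active means mean replicate score, as percent of positive control median, at least 50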;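 further: strain carries kanamycin resistance gene driven by streptokinase promoter and grows in 40 µg/ml kanamycin; loss of luminescence reflects streptokinase promoter inhibition or plain growth inhibition; 0% = median of DMSO wells and 100% = positive control at its reference dose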
tim10-1 confirm = growth inhibitors of tim10-1 mutant yeast, confirmation, single concentration, luminescence, S. cerevisiae. shares compounds with tim10-1 inh. S. cerevisiae tim10-1 ts strain growth, BacTiter-Glo, 24 h. inhibition, % at 20 µM. 56% of 7,400 active. AID 463213, 2010;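 active means inhibition of yeast growth at or above a set limit in either of two repeat tests at 20 µM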;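 further: tim10-1 mutant grown at permissive 25 °C to find synthetic lethal compounds; 0% = DMSO yeast wells and 100% = medium wells without yeast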
* = called active by the depositor; / = no result given.

SMILES | PfHsp90 yeast 2 | TIM10 inh | tim23-1 inh | tim10-1 inh | NALP3 yeast inh | SKKanGAS inh | tim10-1 confirm
O=C(CCNC(=O)c1ccccc1Cl)Nc1nc(-c2ccccc2Cl)cs1 | 2.5 | 1.2 | 27.9 | 40.2* | 6.0 | 4.2 | 20.5
O=C(N=C1SCC(=O)N1c1ccccc1Cl)c1ccccc1 | 7.6 | 8.4 | 34.6 | 41.9* | 18.7 | -2.1 | 24.1
CC1CCCCC1NS(=O)(=O)c1ccc2c(c1)CC(=O)N2C (configuration not stated) | 7.1 | 10.5 | 8.3 | 3.3 | 14.7 | 0.3 | /
COc1ccccc1-c1ccc(SCc2ccc(F)cc2)nn1 | 0.9 | -5.6 | 20.7 | 17.3 | 35.0 | 6.1 | /
CCOc1cccc(/C=N/NC(=O)c2cc(C3CC3)[nH]n2)c1O | -11.5 | -15.1 | 19.9 | 18.5 | 9.5 | 0.0 | /
CCOc1ccc(C2C(C(C)=O)=C(O)C(=O)N2CCc2c[nH]c3ccccc23)cc1 (configuration not stated) | -5.0 | 5.9 | 1.6 | 25.2 | 11.0 | 6.7 | /
CCc1ccc(NC(=O)C/C(C)=N/NC(=O)COc2ccc(C)cc2Br)cc1 | -10.3 | 4.8 | 47.1 | 45.0* | 15.9 | -8.7 | 22.0
CN(CCc1ccccn1)C1CC(=O)N(c2ccc(Cl)cc2)C1=O (configuration not stated) | 30.0 | 4.4 | 23.2 | 40.5* | 24.1 | 1.4 | 34.2*
COc1cc(Cl)c(C)cc1NC(=O)CSc1nnc(CCC(=O)O)c(=O)[nH]1 | 6.8 | 13.9 | -6.9 | 3.3 | -0.7 | / | /
O=C1C=C(c2ccc3c(c2)oc2ccccc23)C[C@@H](c2ccc3c(c2)OCO3)C1 | -6.3 | 2.9 | -28.2 | -9.5 | 5.8 | / | /
Cc1ccc(C)c(C(=O)CSc2nc(N)cc(=O)[nH]2)c1 | 6.3 | 2.2 | 0.6 | 1.2 | 4.4 | -3.2 | /
Cc1cc(C)nc(-n2nc(C)cc2NC(=O)CN2CCCC(C)C2)n1 (configuration not stated) | 4.1 | 7.1 | 12.9 | 43.7* | 15.2 | 10.0 | 3.8
COc1c(OC(C)=O)ccc(/C=C/c2ccc3ccccc3n2)c1[N+](=O)[O-] | -9.0 | 39.5 | 47.7 | 47.5* | 15.9 | -1.5 | 32.0*
O=C(Nc1cc(S(=O)(=O)Nc2ccc(Cl)cc2)ccc1O)c1ccc(S(=O)(=O)N2CCCCCC2)cc1 | -0.4 | 3.4 | 0.0 | 8.5 | -1.2 | 13.3 | /
Cc1ccc(C(=O)C(C)OC(=O)Cn2cnc3c2c(=O)n(C)c(=O)n3C)cc1 (configuration not stated) | 9.1 | -3.8 | 18.3 | -0.3 | 9.6 | -1.6 | /
C=CCN=c1scc(-c2ccc(F)cc2)n1/N=C/c1ccccn1 | -41.8 | 35.0 | 26.7 | 40.6* | -7.1 | -2.0 | 14.0
COc1cc(/C=N/NC(=O)NC23CC4CC(CC(C4)C2)C3)ccc1O | 5.5 | 17.8 | 49.5 | 50.6* | -1.6 | -0.2 | 14.4
Fc1ccc(-c2nnc(CN3CCN(c4ncc(C(F)(F)F)cc4Cl)CC3)o2)cc1 | / | 7.0 | 30.6 | 48.7* | 9.6 | 4.9 | 23.6
CSc1ccc(S(=O)(=O)N2CCC(C(=O)N3CCc4ccccc4C3)CC2)cc1 | 7.5 | 10.2 | 29.8 | 42.9* | 15.0 | -3.0 | 27.8
COc1ccc(-c2cc(-c3ccccc3)n3ncnc3n2)cc1 | 2.2 | 30.9 | 31.5 | 49.4* | 36.0 | -4.5 | 22.0
CCN(Cc1ccccc1)C(=O)COC(=O)Cn1cnc2ccccc21 | -30.7 | 5.9 | 3.1 | 10.3 | -8.2 | -3.4 | /
CC1CCN(S(=O)(=O)c2ccc3nc(-c4ccccn4)cc(C(=O)NCCN(C)Cc4ccccc4)c3c2)CC1 | -5.2 | / | / | / | / | -7.9 | /
CCC(CC)C(=O)OCC(=O)NC12CC3CC(CC(C3)C1)C2 | / | 26.0 | 28.9 | 30.1 | 6.4 | -0.9 | /
Cc1ccccc1C(=O)NCC(=O)Nc1ccc(C)c(S(=O)(=O)N2CCCCCC2)c1 | 9.7 | -5.0 | 8.0 | -1.7 | 17.1 | 5.2 | /
O=C(COC(=O)C1(c2ccc(Cl)cc2)CCCC1)Nc1ncc(C(F)(F)F)cc1Cl | -19.6 | 10.4 | 23.9 | 41.9* | -4.9 | 9.2 | 9.5
SMILES | PfHsp90 yeast 2 | TIM10 inh | tim23-1 inh | tim10-1 inh | NALP3 yeast inh | SKKanGAS inh | tim10-1 confirm
CN(C)c1nc(OCCOC(=O)Nc2ccc(Cl)cc2Cl)nc(N(C)C)n1 | 29.7 | 18.1 | 30.4 | 41.6* | 6.9 | -7.4 | 15.4
CCC(C(=O)NC1C(=O)N2C(C(=O)O)=C(CSc3nnc(C)s3)CSC12)c1ccccc1 (configuration not stated) | 18.9 | -4.2 | -3.8 | -2.9 | 12.6 | / | /
CC12CC(c3ccccc3O1)N(C(=O)c1ccco1)C(=S)N2c1ccccc1 (configuration not stated) | / | 37.8 | 45.6 | 42.4* | 6.9 | -2.7 | 26.9
O=C(CCn1cccc(C(F)(F)F)c1=O)Nc1cccc(C(F)(F)F)c1 | / | -15.2 | -4.2 | -8.4 | -1.7 | 0.2 | /
Cc1nn(-c2ccc(F)cc2)c(Cl)c1/C=C1\C(=O)Nc2ccccc21 | -12.2 | 35.2 | 20.1 | 54.1* | -0.2 | / | 40.6*
CC(C)C(=O)N[C@H]1CCC2C3CC=C4C[C@@H](O)CC[C@]4(C)C3CC[C@@]21C (some centres not stated) | 16.5 | 1.7 | 19.7 | 11.1 | 24.9 | / | /
CC(=O)Nc1ccc(C(=O)OCc2ccc(F)cc2)cc1 | -96.7 | 26.6 | -24.7 | 42.0* | 45.8 | -7.0 | 23.1
COc1ccc(NC(=O)c2sc3nc(N4CCCC4)c4c(c3c2N)CC(C)(C)OC4)c(OC)c1 | -2.7 | -1.4 | 9.2 | 25.9 | 12.8 | 11.3 | /
CN(Cc1ccccc1)C(=C(Cl)Cl)C(=C1NCCN1)[N+](=O)[O-] | -0.5 | -8.1 | 0.5 | -12.1 | 3.9 | -11.5 | /
COc1ccccc1N1C(=O)CC(Sc2n[nH]c(-c3cccc(C)c3)n2)C1=O (configuration not stated) | -7.4 | 9.2 | 46.4 | 47.4* | 7.1 | -1.9 | 35.8*
C=C(C)C1Cc2c(C)nn(-c3nc(C)cc(C)n3)c2C1 (configuration not stated) | -98.2 | 10.8 | 24.3 | 42.4* | -8.8 | 55.5* | 23.0
O=[N+]([O-])c1ccccc1Nc1c2ccccc2nc2ccccc12 | -12.3 | 5.0 | 1.0 | -5.7 | 0.7 | -8.9 | /
CCC(Cc1ccccc1)NC(=O)C1CC1 (configuration not stated) | -10.3 | 0.9 | -0.8 | -9.4 | 17.4 | -2.5 | /
COc1ccc2[nH]c3c(N4CCC(O)(c5cccc(C(F)(F)F)c5)CC4)ncnc3c2c1 | -6.0 | 9.2 | 3.5 | 42.1* | 21.9 | 42.3 | 16.2
CCN(CC)c1ccc2c(C)cc(=O)oc2c1 | 12.5 | -11.4 | 30.6 | 4.2 | 24.3 | / | /
Cc1ccc(C)n1-c1ccc(NC(=O)c2ccccc2)cc1 | 0.3 | -8.9 | 26.4 | 12.9 | 4.1 | 7.6 | /
N/C(=N\OC(=O)c1ccccc1Cl)c1cccc([N+](=O)[O-])c1 | 6.1 | 27.7 | 23.3 | 50.1* | 34.0 | -6.3 | 65.8*
CCOC(=O)c1c(NC(=O)COC(=O)Cc2c[nH]c3ccccc23)sc(C(=O)N(C)C)c1C | -2.4 | 11.3 | 19.4 | 2.3 | 5.2 | 1.4 | /
